In the supplement of paper PMC10849652:
Of roughly 7,900 targets only a part is listed; those with a hit were picked by preference. About 0.6% of all pairs of compound and target were hits. Values without a mark were called inactive.

What follows are targets tested with CS(=O)(=O)N1CCN(Cc2cc3nc(-c4cccc5[nH]ncc45)nc(N4CCOCC4)c3s2)CC1 [pictilisib] (assay: log2 fold change, soluble protein after heating vs DMSO (PISA); higher = thermal stabilisation; K562 cells, 10 uM, 30 min; active = over 0.2 and 3.5 SD of the protein, either way, in both replicates (recomputed)).
Procedure, shortened: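 Thermal stability values are relative to control samples and come from duplicates. They are expressed as log2 fold changes. For measurement, K562 cells (2×10^6 cells/mL) received 10 μM compound for 30 min, and aliquots were heated for 3 min over 48°C-58°C, pooled, and extracted at 4°C in PBS with 0.5% NP-40. Soluble protein, the supernatant after 21,000xg for 90 min, was quantified by TMTpro 16plex LC-MS/MS with equalised channel sums.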

Sequence of UniProt O75251 (O75251 whole entry, looked up): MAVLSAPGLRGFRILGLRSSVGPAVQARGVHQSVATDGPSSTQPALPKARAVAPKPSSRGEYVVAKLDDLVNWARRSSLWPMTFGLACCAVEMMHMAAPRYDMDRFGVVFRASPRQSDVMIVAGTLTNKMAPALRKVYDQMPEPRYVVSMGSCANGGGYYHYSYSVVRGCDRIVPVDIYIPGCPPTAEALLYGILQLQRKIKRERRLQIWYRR
Sequence of UniProt Q9H000 (Q9H000 whole entry, looked up): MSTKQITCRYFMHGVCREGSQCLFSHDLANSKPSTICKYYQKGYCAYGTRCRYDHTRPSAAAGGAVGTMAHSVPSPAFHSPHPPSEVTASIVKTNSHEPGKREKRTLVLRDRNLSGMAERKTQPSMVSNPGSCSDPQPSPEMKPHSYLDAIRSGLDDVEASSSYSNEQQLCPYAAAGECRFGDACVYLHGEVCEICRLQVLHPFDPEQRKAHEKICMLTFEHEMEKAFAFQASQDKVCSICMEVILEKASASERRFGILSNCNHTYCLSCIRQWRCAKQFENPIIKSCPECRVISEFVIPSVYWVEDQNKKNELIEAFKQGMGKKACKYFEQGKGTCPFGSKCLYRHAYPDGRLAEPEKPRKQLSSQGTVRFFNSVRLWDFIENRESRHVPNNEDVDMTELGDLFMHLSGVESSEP
Sequence of UniProt Q08J23 (Q08J23 whole entry, looked up): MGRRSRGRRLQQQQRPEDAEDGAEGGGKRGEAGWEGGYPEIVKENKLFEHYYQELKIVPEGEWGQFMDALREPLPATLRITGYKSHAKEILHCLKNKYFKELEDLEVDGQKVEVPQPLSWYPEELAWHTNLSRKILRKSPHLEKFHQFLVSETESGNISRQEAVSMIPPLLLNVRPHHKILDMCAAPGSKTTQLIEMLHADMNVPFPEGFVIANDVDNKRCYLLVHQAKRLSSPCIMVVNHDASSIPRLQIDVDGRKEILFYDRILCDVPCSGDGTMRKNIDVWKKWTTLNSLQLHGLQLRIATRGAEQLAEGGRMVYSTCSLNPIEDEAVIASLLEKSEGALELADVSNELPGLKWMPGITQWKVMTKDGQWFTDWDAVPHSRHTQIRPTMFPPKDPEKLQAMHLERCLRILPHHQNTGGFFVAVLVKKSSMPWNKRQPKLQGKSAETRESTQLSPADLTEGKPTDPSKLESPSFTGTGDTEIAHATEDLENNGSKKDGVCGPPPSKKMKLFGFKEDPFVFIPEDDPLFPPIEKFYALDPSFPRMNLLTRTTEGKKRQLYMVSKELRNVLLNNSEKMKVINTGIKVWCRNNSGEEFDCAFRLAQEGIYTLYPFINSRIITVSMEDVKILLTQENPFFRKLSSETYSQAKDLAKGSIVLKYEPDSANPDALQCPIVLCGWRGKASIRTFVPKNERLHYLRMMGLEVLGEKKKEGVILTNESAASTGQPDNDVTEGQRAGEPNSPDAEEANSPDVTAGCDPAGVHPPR
Sequence of UniProt Q9BUB5 (Q9BUB5 whole entry, looked up): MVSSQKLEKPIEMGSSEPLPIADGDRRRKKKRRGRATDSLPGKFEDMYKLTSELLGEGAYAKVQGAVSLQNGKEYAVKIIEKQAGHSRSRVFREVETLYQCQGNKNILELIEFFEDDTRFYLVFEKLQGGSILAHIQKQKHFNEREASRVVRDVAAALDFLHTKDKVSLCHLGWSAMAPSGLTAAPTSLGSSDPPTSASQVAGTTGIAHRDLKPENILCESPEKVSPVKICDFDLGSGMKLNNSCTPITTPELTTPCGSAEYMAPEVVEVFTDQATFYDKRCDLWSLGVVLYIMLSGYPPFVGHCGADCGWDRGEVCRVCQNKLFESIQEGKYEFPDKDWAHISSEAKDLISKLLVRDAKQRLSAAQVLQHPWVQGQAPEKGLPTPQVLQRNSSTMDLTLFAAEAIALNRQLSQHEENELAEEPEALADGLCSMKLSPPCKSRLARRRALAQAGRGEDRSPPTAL
Sequence of UniProt O00567 (O00567 whole entry, looked up): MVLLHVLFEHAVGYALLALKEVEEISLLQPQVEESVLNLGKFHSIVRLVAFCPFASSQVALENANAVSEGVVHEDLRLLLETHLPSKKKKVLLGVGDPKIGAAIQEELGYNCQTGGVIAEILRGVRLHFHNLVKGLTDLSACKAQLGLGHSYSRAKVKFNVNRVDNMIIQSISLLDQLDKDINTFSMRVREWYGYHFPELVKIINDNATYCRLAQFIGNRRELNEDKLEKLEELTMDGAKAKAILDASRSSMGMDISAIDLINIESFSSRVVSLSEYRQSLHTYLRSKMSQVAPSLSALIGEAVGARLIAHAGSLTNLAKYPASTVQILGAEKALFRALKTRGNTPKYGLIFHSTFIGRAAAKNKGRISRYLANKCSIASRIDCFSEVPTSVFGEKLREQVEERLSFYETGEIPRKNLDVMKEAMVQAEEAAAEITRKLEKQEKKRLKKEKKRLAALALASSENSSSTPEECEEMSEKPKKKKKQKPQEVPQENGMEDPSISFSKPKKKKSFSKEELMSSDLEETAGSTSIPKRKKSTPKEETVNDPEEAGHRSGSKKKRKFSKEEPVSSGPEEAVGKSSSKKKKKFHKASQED
Sequence of UniProt P84157 (P84157 whole entry, looked up): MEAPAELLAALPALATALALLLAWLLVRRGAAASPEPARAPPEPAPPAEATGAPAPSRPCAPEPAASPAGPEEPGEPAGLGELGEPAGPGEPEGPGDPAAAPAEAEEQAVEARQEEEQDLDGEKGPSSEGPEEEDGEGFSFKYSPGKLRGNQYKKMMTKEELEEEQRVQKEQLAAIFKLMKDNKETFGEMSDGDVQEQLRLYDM
Sequence of UniProt Q8WV92 (Q8WV92 whole entry, looked up): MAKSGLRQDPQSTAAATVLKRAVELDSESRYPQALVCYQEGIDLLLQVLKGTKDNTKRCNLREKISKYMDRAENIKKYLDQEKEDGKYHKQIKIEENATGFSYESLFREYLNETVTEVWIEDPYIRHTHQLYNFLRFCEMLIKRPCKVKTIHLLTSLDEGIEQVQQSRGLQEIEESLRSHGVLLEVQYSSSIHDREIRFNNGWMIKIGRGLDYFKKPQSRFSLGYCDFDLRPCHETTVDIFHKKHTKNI
Sequence of UniProt Q16621 (Q16621 whole entry, looked up): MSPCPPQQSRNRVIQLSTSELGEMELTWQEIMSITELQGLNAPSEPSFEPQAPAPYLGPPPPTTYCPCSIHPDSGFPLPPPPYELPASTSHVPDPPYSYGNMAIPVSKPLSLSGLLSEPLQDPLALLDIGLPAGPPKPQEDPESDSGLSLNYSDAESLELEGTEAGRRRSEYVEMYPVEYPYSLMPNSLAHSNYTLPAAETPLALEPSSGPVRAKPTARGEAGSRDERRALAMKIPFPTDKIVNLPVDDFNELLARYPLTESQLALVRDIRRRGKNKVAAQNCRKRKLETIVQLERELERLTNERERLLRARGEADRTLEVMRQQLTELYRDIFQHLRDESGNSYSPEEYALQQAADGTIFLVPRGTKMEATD
Sequence of UniProt P17568 (P17568 whole entry, looked up): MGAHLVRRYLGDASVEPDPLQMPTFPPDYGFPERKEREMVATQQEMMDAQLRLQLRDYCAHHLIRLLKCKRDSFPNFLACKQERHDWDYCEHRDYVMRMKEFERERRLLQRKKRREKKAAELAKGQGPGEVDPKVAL
Sequence of UniProt O60313 (O60313 whole entry, looked up): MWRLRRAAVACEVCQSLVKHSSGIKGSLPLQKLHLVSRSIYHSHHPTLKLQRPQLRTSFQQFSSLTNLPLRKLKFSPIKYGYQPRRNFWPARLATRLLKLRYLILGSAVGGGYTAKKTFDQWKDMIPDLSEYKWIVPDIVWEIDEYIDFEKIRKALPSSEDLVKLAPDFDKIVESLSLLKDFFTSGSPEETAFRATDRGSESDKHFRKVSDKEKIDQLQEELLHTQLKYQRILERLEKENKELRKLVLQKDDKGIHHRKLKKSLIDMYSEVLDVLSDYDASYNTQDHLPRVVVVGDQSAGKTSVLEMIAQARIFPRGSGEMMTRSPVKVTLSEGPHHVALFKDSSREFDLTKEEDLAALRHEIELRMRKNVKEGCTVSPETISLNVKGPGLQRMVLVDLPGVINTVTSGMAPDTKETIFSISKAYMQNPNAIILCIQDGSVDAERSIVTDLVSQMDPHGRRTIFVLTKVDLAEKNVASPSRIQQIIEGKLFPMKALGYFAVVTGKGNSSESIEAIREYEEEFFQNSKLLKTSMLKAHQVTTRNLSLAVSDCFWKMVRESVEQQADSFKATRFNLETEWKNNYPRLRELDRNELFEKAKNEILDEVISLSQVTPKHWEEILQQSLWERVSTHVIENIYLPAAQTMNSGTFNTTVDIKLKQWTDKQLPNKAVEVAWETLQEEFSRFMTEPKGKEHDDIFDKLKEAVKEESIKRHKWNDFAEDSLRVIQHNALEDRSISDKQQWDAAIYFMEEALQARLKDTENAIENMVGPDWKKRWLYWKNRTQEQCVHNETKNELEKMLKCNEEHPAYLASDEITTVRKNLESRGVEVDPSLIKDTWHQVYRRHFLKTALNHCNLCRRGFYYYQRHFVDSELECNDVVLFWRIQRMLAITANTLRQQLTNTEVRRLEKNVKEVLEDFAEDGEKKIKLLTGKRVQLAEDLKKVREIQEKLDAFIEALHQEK
Sequence of UniProt Q96BN8 (Q96BN8 whole entry, looked up): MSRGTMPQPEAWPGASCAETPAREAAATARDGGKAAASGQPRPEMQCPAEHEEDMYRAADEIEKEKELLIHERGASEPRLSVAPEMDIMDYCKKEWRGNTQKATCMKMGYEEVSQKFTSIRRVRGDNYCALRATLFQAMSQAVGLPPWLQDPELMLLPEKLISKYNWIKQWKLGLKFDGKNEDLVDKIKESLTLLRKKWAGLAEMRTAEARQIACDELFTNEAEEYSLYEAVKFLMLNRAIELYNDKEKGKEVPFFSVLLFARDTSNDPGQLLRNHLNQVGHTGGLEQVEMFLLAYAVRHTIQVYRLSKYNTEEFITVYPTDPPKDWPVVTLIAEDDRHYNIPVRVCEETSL
Sequence of UniProt O95169 (O95169 whole entry, looked up): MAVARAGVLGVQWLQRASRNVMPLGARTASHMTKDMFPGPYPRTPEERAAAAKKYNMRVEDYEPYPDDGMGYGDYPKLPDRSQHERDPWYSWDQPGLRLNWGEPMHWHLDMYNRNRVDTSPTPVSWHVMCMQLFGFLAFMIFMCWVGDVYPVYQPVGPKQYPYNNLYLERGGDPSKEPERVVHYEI

Target | log2 fold change
NDUFB8 (UniProt O95169) | -0.034
MRPS12 (UniProt O15235) | -0.177
MKNK1 (UniProt Q9BUB5) | -0.058
NELFA (UniProt Q9H3P2) | 0.076
MRPS2 (UniProt Q9Y399) | -0.015
MRPS16 (UniProt Q9Y3D3) | -0.03
NOP56 (UniProt O00567) | 0.013
MITD1 (UniProt Q8WV92) | -0.121
NDUFS7 (UniProt O75251) | 0.047
NARS2 (UniProt Q96I59) | -0.037
NDUFA6 (UniProt P56556) | 0.087
NDUFA9 (UniProt Q16795) | -0.024
NMNAT1 (UniProt Q9HAN9) | -0.014
NQO1 (UniProt P15559) | -0.006
OTULIN (UniProt Q96BN8) | 0.023
NDUFB7 (UniProt P17568) | -0.066
MUL1 (UniProt Q969V5) | 0.006
MSTO1 (UniProt Q9BUK6) | 0.021
NSUN2 (UniProt Q08J23) | -0.088
MKRN2 (UniProt Q9H000) | 0.03

Target | log2 fold change
NFE2 (UniProt Q16621) | 0.05
MRPS9 (UniProt P82933) | -0.049
NCAPH (UniProt Q15003) | 0.062
NGLY1 (UniProt Q96IV0) | 0.045
NUDT16 (UniProt Q96DE0) | 0.045
NIBAN1 (UniProt Q9BZQ8) | 0
NUP210 (UniProt Q8TEM1) | -0.114
NMT1 (UniProt P30419) | 0.029
MRPS35 (UniProt P82673) | -0.021
OPA1 isoform 2 (UniProt O60313) | -0.07
NA, A0A096LPI6 | -0.02
NOL7 (UniProt Q9UMY1) | -0.095
MRPS15 (UniProt P82914) | -0.13
MXRA7 (UniProt P84157) | -0.053
MPP1 (UniProt Q00013) | 0.096
MTMR14 (UniProt Q8NCE2) | 0.083
MRPS25 (UniProt P82663) | 0.063
MMS19 isoform 8 (UniProt Q96T76) | -0.008
NUDT21 (UniProt O43809) | 0.017
